About 80 (0.1%) of roughly 62,000 compounds were called active. The rule behind the calls is not given here. Not all results are given here. Potency and affinity values are given separately.
Target: Ephrin type-A receptor 4 (Mus musculus) (UniProt Q03137)
Test: inhibitors of EphA4 binding to KYL peptide, primary screen, biochemical, colorimetric, mouse EphA4 (AID 689)
Settings: EphA4-AP binding to KYL peptide, pNPP A405, at 10 µM, stronger effect = higher value

Chain of Ephrin type-A receptor 4 (Mus musculus) (Q03137 whole entry, looked up): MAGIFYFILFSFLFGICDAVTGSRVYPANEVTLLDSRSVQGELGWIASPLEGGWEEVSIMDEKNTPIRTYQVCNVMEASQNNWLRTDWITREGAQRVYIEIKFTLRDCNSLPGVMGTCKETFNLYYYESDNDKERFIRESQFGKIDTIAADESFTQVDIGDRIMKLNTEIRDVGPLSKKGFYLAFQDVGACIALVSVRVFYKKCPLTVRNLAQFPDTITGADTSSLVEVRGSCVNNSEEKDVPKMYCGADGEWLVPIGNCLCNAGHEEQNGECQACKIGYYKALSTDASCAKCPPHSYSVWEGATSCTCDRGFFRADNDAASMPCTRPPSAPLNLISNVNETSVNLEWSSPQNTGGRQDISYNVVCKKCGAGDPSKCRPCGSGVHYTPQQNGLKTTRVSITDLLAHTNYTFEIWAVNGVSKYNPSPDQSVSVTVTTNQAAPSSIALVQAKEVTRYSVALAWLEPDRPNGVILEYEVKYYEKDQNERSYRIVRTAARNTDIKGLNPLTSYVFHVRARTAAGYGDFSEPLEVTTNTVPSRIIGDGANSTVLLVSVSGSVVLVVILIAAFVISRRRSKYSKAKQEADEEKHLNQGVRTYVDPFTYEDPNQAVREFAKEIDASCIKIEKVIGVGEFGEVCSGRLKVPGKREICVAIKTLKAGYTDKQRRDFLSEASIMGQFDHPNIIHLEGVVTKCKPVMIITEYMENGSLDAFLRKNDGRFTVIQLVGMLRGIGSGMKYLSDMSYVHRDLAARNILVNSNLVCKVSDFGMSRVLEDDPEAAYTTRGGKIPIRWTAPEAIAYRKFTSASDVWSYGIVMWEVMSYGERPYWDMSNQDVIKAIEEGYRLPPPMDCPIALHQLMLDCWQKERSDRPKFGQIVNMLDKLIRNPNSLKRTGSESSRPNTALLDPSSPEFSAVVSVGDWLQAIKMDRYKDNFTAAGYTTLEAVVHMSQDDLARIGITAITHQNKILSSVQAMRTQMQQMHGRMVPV

inhibition, inactive:
O=C(NCCOc1ccccc1F)c1cccc2ccccc12 -0.6% [this sample at 5 µg/mL]
COC(=O)c1ccc(Cn2cnc3c(cnn3-c3ccc(F)cc3)c2=O)o1 9.4%
CCOc1ccc(NC(=O)CSc2nc(C)c3c(c2C#N)CCCC3)cc1 -14.6%
Cc1ccc(/C=C/C2=Cc3c(sc(NC(=O)CSc4n[nH]c(N)n4)c3C#N)C(C)(C)C2)o1 44.8%
Cc1sc(NC(=O)CSc2nnc(C)c(=O)[nH]2)c(C#N)c1C -25.1%
Cc1ccc(OCc2nnc(SCC(=O)Nc3sc(C)c(C)c3C#N)n2C)cc1 -5.2%
COc1cc(C2N(c3ccc(Cl)c(Cl)c3)C(=O)C3CCCN32)cc(OC)c1OC (configuration not stated) -1.5%
O=C(NC1CCCCCCC1)C1CCCN(S(=O)(=O)c2cnc[nH]2)C1 (configuration not stated) -3.1%
COc1ccc(C)cc1NC(=O)C1CC(=O)N(Cc2ccco2)C1 (configuration not stated) -16.4%
O=C1CCCC2=C1C(c1ccco1)Nc1ccc(C(=O)c3ccccc3)cc1N2 (configuration not stated) -4.7%
O=C1CCCC2=C1C(c1cccs1)Nc1ccc3ncccc3c12 (configuration not stated) -5.1%
CC1(C)N=C(c2ccc(Cl)cc2Cl)C(=O)N1 -8.8%
CCOc1ccccc1NC(=S)N1CCC(NC(=O)NC23CC4CC(CC(C4)C2)C3)CC1 -4.6%
O=C(c1ccc2c(c1)OCO2)N1CCC(CN2C(=O)c3cccc4cccc(c34)C2=O)CC1 -13.5% [this sample at 5 µg/mL]
Cc1ccc2nc(NC3=NCN(Cc4ccccc4)CN3)nc(C)c2c1 1.1%
O=C1/C(=C\c2ccc(-c3ccccc3Cl)o2)SC(=S)N1Cc1ccccc1 18.2% [this sample at 5 µg/mL]
CN1C(=O)/C(=C2\SC(=S)N(CC3CCCO3)C2=O)c2ccccc21 (configuration not stated) -3.2%
Cc1ccccc1OCC(=O)Nc1ccc2c(c1)Cc1ccccc1-2 -9.2%
Cc1c(NC(=O)CC(=O)Nc2c(C)n(C)n(-c3ccccc3)c2=O)c(=O)n(-c2ccccc2)n1C 0.3%
Cc1c(NC(=S)N/N=C/c2ccc(O)cc2)c(=O)n(-c2ccccc2)n1C -1.6%
COc1ccccc1-c1nnc2n1N=C(c1ccc(O)c(O)c1)CS2 -9.2%
COc1cc(/C=c2\sc3nc4ccccc4n3c2=O)ccc1OCCOc1ccccc1 -2.3% [this sample at 5 µg/mL]
COc1cc(/C=c2\sc3nc4ccccc4n3c2=O)ccc1OS(=O)(=O)c1ccccc1 10.7% [this sample at 5 µg/mL]
COCCNC(=O)CN(C(=O)CCC(=O)Nc1nccs1)c1ccccc1OC -10.3%
CN1/C(=C\C=[N+](C)c2ccccc2)C(C)(C)c2ccccc21 -36.4%
CCN1C(=O)/C(=C/C=C2/SCCN2C)SC1=S -7.6%
CCN1C(=O)/C(=C\c2cccc(C)c2)SC1=S -1.5% [this sample at 5 µg/mL]
CN1/C(=C\C=Nc2ccccc2)C(C)(C)c2ccccc21 4%
COc1ccc(C(=O)NCCCn2ccnc2)cc1 3%
O=C(Nc1ccccc1)N1CCC(C(=O)N2CCN(S(=O)(=O)c3cccc(F)c3)CC2)CC1 -6.6%
COc1ccc(OC)c(NC(=O)CN(c2ccccc2)S(=O)(=O)c2ccccc2[N+](=O)[O-])c1 -12.2% [this sample at 5 µg/mL]
CCOC(=O)C1CCCN(C(=O)COc2ccccc2O)C1 (configuration not stated) -0.6%
COCCN(Cc1cc2cc3c(cc2nc1Cl)OCO3)C(=O)Nc1ccccc1OC -13.8%
CCN(CC)CCCN(Cc1cc2cc3c(cc2[nH]c1=O)OCCO3)C(=O)Nc1ccc(F)cc1 9.2%
Cc1ccc(-n2ncnc2-c2cccc(Cl)c2)cc1Cl 0.3% [this sample at 5 µg/mL]
COc1ccccc1-c1c(C(F)(F)F)oc2c(CN3CCCC3)c(O)ccc2c1=O -1.3% [this sample at 5 µg/mL]
O=C1SC(c2ccccc2)=N/C1=C/c1ccco1 -12.4%
CCCSC1=N/C(=C\c2ccsc2)C(=O)S1 -0.1%
COc1ccc(-c2nnc3n2N=C(C)CS3)cc1OC -3.7%
CCC(CC)COC(=O)C(C#N)c1nc2ccccc2nc1N1CCOCC1 (configuration not stated) 48.9%
N#CC(C(=O)OC1CCCCC1)c1nc2ccccc2nc1N1CCOCC1 (configuration not stated) -17.3%
CC1CCN(c2nc3ccccc3nc2C(C#N)C(=O)OC2CCCCC2)CC1 (configuration not stated) 42.2%
COCCOC(=O)C(C#N)c1nc2ccccc2nc1N1CCCC1 (configuration not stated) 20.7%
C=CCN1C(=O)[C@]2(c3ccccc31)C1CCCC=C1C(C#N)=C(N)C2(C#N)C#N (some centres not stated) -6.6%
CC(=O)Nc1ccc(S(=O)(=O)N2CCN(C34CC5CC(CC(C5)C3)C4)CC2)cc1 -1.8%
COc1ccc(C(CC(=O)Nc2ccc(F)cc2)c2ccccc2)cc1 (configuration not stated) -16.8%
O=C(CSc1nnc(-c2ccc(S(=O)(=O)N3CCOCC3)cc2)o1)c1ccccc1F -15.3%
CCOC(=O)c1c(NC(C)=O)sc2c1CCCNC2=O 12.2%
CCCCC(=O)Nc1sc2c(c1C(=O)OCC)CCC(C=O)=C2Cl -6.4%
CC(C)OP(=O)(c1ccc(N(C)C)cc1)C(O)c1ccncc1 (configuration not stated) -19.9%
COc1ccc(N2CCN(C(=O)c3csc4ccccc34)CC2)cc1 -8.7%
Cc1ccc(S(=O)(=O)N(Cc2ccccc2)c2ccccc2C(=O)NCc2ccc(Cl)cc2)cc1 22% [this sample at 5 µg/mL]
COc1cc(C(=O)N2CCCN(c3nc4cc(C)ccc4cc3C#N)CC2)cc(OC)c1OC 1.5%
Cc1ccc2cc(C#N)c(N3CCCN(C(=O)C4CCCO4)CC3)nc2c1 (configuration not stated) 2.7%
CCOc1ccc2oc(C)c(C(=O)OC(C)C)c2c1 -14.8% [this sample at 5 µg/mL]
O=S(=O)(c1ccc(Cl)cc1)N1CCN(c2ccccn2)CC1 11% [this sample at 5 µg/mL]
Cc1cc([N+](=O)[O-])nn1CC(=O)NNC(=S)Nc1ccc(Cl)cc1 -10.8%
COc1ccc(N2Cc3cccc(C(=O)N4CCN(C(=O)c5ccco5)CC4)c3C2=O)cc1 11.2%
COc1ccc(N2Cc3cccc(C(=O)N4CCOCC4)c3C2=O)cc1 7.2%
Cn1c(SCC(=O)N2CCOCC2)nc2cccnc21 2.2%
CCOC(=O)CSc1nnc(-c2ccc(Br)cc2)o1 5.7% [this sample at 5 µg/mL]
O=C(OCc1ccccc1)Sc1nnc(-c2ccc(Br)cc2)o1 -5.7% [this sample at 5 µg/mL]
Cc1cc2c(ccc3[nH]onc32)n1 16.7%
CC1=NN(c2ccccc2)C(=O)/C1=C/c1cc2cc(C)ccc2nc1N1CCCCC1 5.3%
O=C1OC(c2ccccc2)=N/C1=C\N1CCCCC1 -17.4%
CN(C)/C(CN1CCOCC1)=C1\N=C(c2ccccc2)OC1=O -14%
Cc1ccc(C2=N/C(=C\N3CCCCC3)C(=O)O2)cc1 -3.3%
CCn1c(SCC(=O)OC(C)C)nnc1-c1cccc(Cl)c1 -13.7%
C=CCNC(=O)c1ccc(N2C(=O)c3ccccc3C2=O)cc1 -9.3% [this sample at 5 µg/mL]
CCOC(=O)N1CCN(C(=O)CSCc2nc(-c3ccccc3C)oc2C)CC1 7.2%
CCOc1ccc(N(CC(=O)Nc2ccc3c(c2)OCCO3)S(=O)(=O)c2c(C)noc2C)cc1 -0.5%
O=C(C/C=N\OCc1c(Cl)cccc1Cl)Oc1ccc(Cl)cc1Cl -11.4%
Nc1ccc2c(c1)C(=O)C(=O)c1ccccc1-2 -16.9%
Nc1ccc(NC(=O)c2ccccc2)c2c1C(=O)c1ccccc1C2=O -5.6%
CC1CN(CC(=O)N2CCc3[nH]c4ccccc4c3C2)CC(C)O1 (configuration not stated) -14.2%
CC(N=c1ccccn1C(=O)Nc1ccc(Cl)cc1)c1ccco1 (configuration not stated) 6.6%
Oc1oc(-c2ccccc2)nc1C=Nc1ccccc1 1%
CN(C)c1ccc(N=Cc2nc(-c3ccccc3)oc2O)cc1 -7.6%
COc1ccc(C2C(C(=O)OCC(=O)N3CCCCC3)CCC(=O)N2c2ccc(OC)cc2)cc1 (configuration not stated) -9.6%
COc1cc(NC(=O)c2ccc(NS(=O)(=O)c3c(C)noc3C)cc2)cc(OC)c1 -7.5%
Cc1ccccc1NC(=O)CSc1nnc(-c2ccco2)c(-c2ccco2)n1 32.3%
O=C(CSc1nnc(-c2ccco2)c(-c2ccco2)n1)Nc1ccccc1 41.7%
CS(=O)(=O)N1CCN(Cc2ccc(Cl)cc2)CC1 -10.7% [this sample at 5 µg/mL]
CC(C)CN1C(=O)/C(=C/c2ccco2)SC1=S 30.2% [this sample at 5 µg/mL]
CC(C)C(C(=O)O)N1C(=O)/C(=C/c2ccc3c(c2)OCO3)SC1=S (configuration not stated) -2% [this sample at 5 µg/mL]
CC(C(=O)O)N1C(=O)/C(=C/c2ccc([N+](=O)[O-])cc2)SC1=S (configuration not stated) 3.4% [this sample at 5 µg/mL]
CC(C(=O)O)N1C(=O)/C(=C/c2ccc3c(c2)OCO3)SC1=S (configuration not stated) 0.6% [this sample at 5 µg/mL]

Source: PubChem BioAssay AID689 (Sanford-Burnham Center for Chemical Genomics, 2007)
